Experimental data reported in PubChem BioAssay.
Values without a mark were called inactive.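 The calls were made as follows: active = compounds giving at least 50% inhibition in the cell-based MKP-3 phosphatase rescue imaging test; inactive = the rest.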

molecular target: Dual specificity protein phosphatase 6 (Homo sapiens) (UniProt Q16828); test: DUSP6 inhibitors restoring Erk phosphorylation by chemical complementation, primary imaging in DUSP6-transfected HeLa (AID 609); settings: HeLa MKP-3 transfected, phospho-Erk imaging KS statistic; at 10 µM; active compounds read high; cells stimulated with TPA for 15 min;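 also: phospho-Erk level distribution per well compared with pooled transfected vehicle control wells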
Sequence (Q16828 whole entry, looked up): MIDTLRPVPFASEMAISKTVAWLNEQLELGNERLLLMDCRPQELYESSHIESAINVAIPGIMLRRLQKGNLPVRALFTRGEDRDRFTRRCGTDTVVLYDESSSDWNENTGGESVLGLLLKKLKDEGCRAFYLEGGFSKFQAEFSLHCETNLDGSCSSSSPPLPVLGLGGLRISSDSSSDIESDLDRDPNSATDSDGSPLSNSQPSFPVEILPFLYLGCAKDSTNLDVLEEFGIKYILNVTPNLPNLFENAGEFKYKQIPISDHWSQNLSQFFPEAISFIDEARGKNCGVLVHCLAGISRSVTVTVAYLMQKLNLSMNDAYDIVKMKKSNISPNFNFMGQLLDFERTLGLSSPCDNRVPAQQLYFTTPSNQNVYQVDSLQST

| Compound | inhibition [%] |
| --- | --- |
| O=C1C=C(O)CC(c2cccs2)C1 (stereo not given) | -1.12 |
| Cc1c(C(Nc2ccccn2)c2ccccc2)c(=O)n(-c2ccccc2)n1C (stereo not given) | -9.7 |
| O=C(c1nsnc1-c1ccccc1O)N1CCCCC1 | 17.8 |
| Cc1cc(=O)oc(C)c1C(=O)N1CCN(C)CC1 | -8.59 |
| CCCOc1ccc(C2NC(=O)NC2=O)cc1 (stereo not given) | -0.159 |
| O=c1c(-c2ccc3c(c2)OCCO3)c(C(F)(F)F)oc2cc(O)cc(O)c12 | 1.9e-07 |
| Cn1c(=NCC(O)COc2ccccc2)sc2ccccc21 (stereo not given) | -8.95 |
| COc1cc(-c2cc(C(F)(F)F)n3ncc(C(=O)O)c3n2)cc(OC)c1OC | 11.3 |
| CCOC(=O)CSc1nc(-c2ccncc2)ccc1C#N | -3.95 |
| COc1ccc(OCC(O)Cn2c(Nc3cccc(C)c3)nc3c2c(=O)n(C)c(=O)n3C)cc1 (stereo not given) | 26.3 |
| CCCCn1c2nc3ccccc3nc2c2c(=O)n(CC(C)C)cnc21 | 17.4 |
| CCN(CC)S(=O)(=O)c1ccc2c(c1)c(C(=O)O)cn2C | 24.4 |
| CSc1nc(C)cc(OCCNS(=O)(=O)c2cc(C)ccc2C)n1 | 12.3 |
| CCOc1nc(SC(C(C)=O)C(=O)Nc2ccccc2)nc(N(C)C)n1 (stereo not given) | 10.5 |
| O=C(Oc1ccccc1N1C(=O)CCC1=O)c1ccco1 | 3.5 |
| Cc1cc(C)c(C#N)c(SCC(=O)NC2CC2)n1 | 2.92 |
| COC(=O)c1ccccc1NC=C1C(=O)OC2(CCCCC2)OC1=O | 1.42 |
| Cc1cc(C)n(C(=O)CN2C(=O)CCC2=O)n1 | -5.62 |
| CN1C2C=C3C(C#N)=C(N)C(C#N)(C#N)[C@@H](c4ccsc4)[C@@H]3C1CC2 (stereo not given in full) | 28.1 |
| Cc1ccc(/C=c2\sc3n(c2=O)CN(c2ccc(Br)cc2)CN=3)o1 | 22.7 |

| Compound | inhibition [%] |
| --- | --- |
| Clc1ccccc1-c1nn2c(-c3ccccn3)nnc2s1 | -0.674 |
| CC(=O)NC1(C(F)(F)F)C(=O)Nc2c1c(=O)n(C)c(=O)n2C (stereo not given) | 1.6e-07 |
| CC(Sc1nc(N2CCCCC2)c2c(c1C#N)CCCC2)C(=O)O (stereo not given) | 9.82 |
| CCN(CC)CCCn1c(C)cc2c(c1=O)C(c1cccc(Cl)c1)C(C#N)=C(N)O2 (stereo not given) | 2.46 |
| CCCCOC(=O)CSc1nc(N)c(C#N)c(-c2ccc(OC)cc2)c1C#N | 3.66 |
| COc1ccc(N2CCN(C3CC(=O)NC3=O)CC2)cc1 (stereo not given) | 9.82 |
| O=C(c1ccco1)N1CCN(c2ncnc3c2[nH]c2ccccc23)CC1 | 0.671 |
| COc1ccc(OC)c(C2NC(=O)c3sc(=S)n(-c4ccccc4)c3N2)c1 (stereo not given) | -6.86 |
| CCOc1ccc(-c2nn3c(-c4ccc(OC)cc4)nnc3s2)cc1 | 2.92 |
| c1cncc(-c2nnc3sc(C4CCCCC4)nn23)c1 | 8.31 |
| Cc1c(C(=O)O)c(=S)sn1CCOc1ccccc1 | 14 |
| CCC1(C)Cc2c(sc3c2c(=O)n(C)c2nnc(SCc4ccc5c(c4)OCO5)n32)CO1 (stereo not given) | 22.3 |
| CCCC(=O)N1CCN(c2nc(CC(C)C)c3c(c2C#N)CCC3)CC1 | -5.26 |
| COC(=O)c1c(C)noc1-c1cc(C)on1 | 3.56 |
| CN1c2ccccc2N(C)C1c1c(O)ccc2ccccc12 | -2.07 |
| O=C1CCC(=O)N1CN(C(=O)c1ccco1)c1ccc(Cl)c(Cl)c1 | -3.5 |
| CC(C)Oc1ccc(Cc2c(O)nc(NCCCN(C)C)[nH]c2=O)cc1 | -2.07 |
| CCCCOc1ccc(CSC(CC(=O)O)C(=O)O)cc1 (stereo not given) | 3.5 |
| COCc1cc(=O)[nH]c(Nc2nc3ccc(C)cc3o2)n1 | -3.97 |
| CCOC(=O)CCCCC(=O)NC(CO)C(=O)NC (stereo not given) | 22.1 |
